Experimental data as given in PubChem BioAssay.

Target: Follistatin (Homo sapiens) (UniProt P19883)
Assay: FST protein binding to printed compounds – biochemical, small-molecule microarray, 635/667 nm fluorescence, primary screen (AID 1132)
Details: 635 nm fluorescence, higher = more signal

Chain of Follistatin (Homo sapiens) (P19883 whole entry, looked up): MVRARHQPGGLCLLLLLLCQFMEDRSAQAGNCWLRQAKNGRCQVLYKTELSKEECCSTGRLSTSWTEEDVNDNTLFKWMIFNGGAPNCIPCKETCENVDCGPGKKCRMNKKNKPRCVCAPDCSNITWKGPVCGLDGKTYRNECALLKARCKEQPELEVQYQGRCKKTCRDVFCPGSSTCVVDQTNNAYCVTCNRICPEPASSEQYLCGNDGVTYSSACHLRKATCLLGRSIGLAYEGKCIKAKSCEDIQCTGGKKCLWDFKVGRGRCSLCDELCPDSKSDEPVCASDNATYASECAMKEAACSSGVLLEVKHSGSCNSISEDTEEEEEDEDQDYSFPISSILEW

Row | SMILES | composite z-score
1 | COC(=O)[C@@]1(Cc2ccccc2N=[N+]=[N-])N=C(c2ccc(OCCCO)cc2)O[C@H]1c1ccccc1CN=[N+]=[N-] | 1.29
2 | O=C(NCc1ccccc1)c1ccc(Br)cc1[N+](=O)[O-] | 0.405
3 | C=C(COC)/C(=C/C[C@H](OC(C)=O)c1ccc(OCCO)cc1)c1cnc2ccccc2c1 | 1.4
4 | COc1cc2c(cc1OC)CN(C(=O)[C@H]1[C@@H]3C(=O)O[C@@H](c4ccccc4)[C@@H](c4ccccc4)N3[C@@H](c3ccccc3OCCO)[C@]13C(=O)Nc1ccc(C#CC4(O)CCCCCC4)cc13)CC2 | 1.37
5 | COCCOC(=O)N1C(=O)[C@@]2(c3cc(C#CCCO)ccc31)[C@H](c1ccc(O)cc1)N1[C@H](c3ccccc3)[C@H](c3ccccc3)OC(=O)[C@H]1[C@@H]2C(=O)Nc1nc2ccccc2s1 | 1.27
6 | CC[C@H]1C2=C3C(CC[C@H]4C(OC)OC[C@](C)([C@@H]34)N(C(=O)OC(C)(C)C)C2)C(CO)C1CO (stereo partly specified) | 0.579
7 | CN(C)C(=O)[C@@]1(Cc2ccccc2N=[N+]=[N-])N=C(c2ccc(OCCCO)cc2)O[C@H]1c1ccccc1CN=[N+]=[N-] | 1.21
8 | CC(C)[C@H]1NC(=O)[C@@]23C(=O)N[C@@H](Cc4ccccc4)C2[C@H](C)[C@@]2(C)O[C@H]2C3/C=C/C/C=C\CNC(=O)[C@H](C)NC1=O (stereo partly specified) | -0.412
9 | O=C1c2ccccc2[C@](Cc2ccccc2I)(C(=O)NCc2ccccc2)[C@H](c2ccc(CO)cc2)N1Cc1ccccc1C(F)(F)F | -1.2
10 | O=C1c2ccccc2[C@](Cc2ccccc2I)(C(=O)NCC(F)(F)F)[C@H](c2ccc(CO)cc2)N1Cc1ccccc1C(F)(F)F | 0.678
11 | CCC1=C2CN(Cc3ccccc3Br)[C@@H]([C@@H](O)Cc3ccccc3)C2C=CCC1 (stereo partly specified) | 0.651
12 | C=CCc1cccc([C@H]2N[C@H](C(=O)O)CC[C@@H]2C)c1 | 0.648
13 | COC(=O)C1=CC(c2ccc(CO)cc2)=CC(c2cccs2)N(Cc2cccc(OC(F)(F)F)c2)C=C1C(=O)OC (stereo unspecified) | 0.289
14 | C=C(CCCC)C(=O)CC[C@@H](OC(=O)c1cccnc1)c1cccc(OCCO)c1 | 0.674
15 | CO[C@H]1COC(=O)[C@H](Cc2ccccc2)NC(=O)CC=C[C@@H](C)[C@H](OC)COC(=O)CC=C[C@@H]1C | 0.424
16 | COCCOC(=O)N1C(=O)[C@@]2(c3cc(C#CCC(C(=O)OC)C(=O)OC)ccc31)[C@H](C(=O)N1CCN(c3ncccn3)CC1)[C@H]1C(=O)O[C@H](c3ccccc3)[C@H](c3ccccc3)N1[C@@H]2c1ccc(O)cc1 | 0.51
17 | CCCC=C(CCC)[C@@H](NS(=O)(=O)c1cccc(C(F)(F)F)c1)c1ccc(C(=O)OC)cc1 | 0.572
18 | NC(=O)[C@H]1[C@@H]2C(=O)O[C@@H](c3ccccc3)[C@@H](c3ccccc3)N2[C@@H](c2ccc(O)cc2)[C@]12C(=O)Nc1ccc(C#CCCO)cc12 | -0.458
19 | O=C(O)[C@@H]1Cc2c([nH]c3ccccc23)[C@@H](c2ccccc2)N1 | 0.607
20 | COc1cc2c(cc1OC)CN(C(=O)[C@@H]1[C@H]3C(=O)O[C@H](c4ccccc4)[C@H](c4ccccc4)N3[C@H](c3ccccc3OCCO)[C@@]13C(=O)Nc1ccccc13)CC2 | 0.666
21 | CCCC=C(CCC)[C@@H](NS(=O)(=O)c1ccc(-c2ccccc2)cc1)c1ccc(C(=O)OC)cc1 | -0.407
22 | O=C/C=C/c1ccccc1Cl | 0.0323
23 | [N-]=[N+]=NCc1ccccc1[C@H]1OC(c2ccc(OCCCO)cc2)=N[C@@]1(Cc1ccccc1N=[N+]=[N-])C(=O)NCc1ccccc1 | 1.03
24 | O=C1c2ccccc2[C@](Cc2ccccc2I)(C(=O)O)[C@H](c2ccc(CO)cc2)N1C1CCCCC1 | 1.33
25 | C=CCC(OC(C)=O)[C@@H]1[C@@H](N(Cc2cc3ccccc3o2)C(=O)Cc2ccc(F)cc2)c2cc(OCCCO)ccc2N1C(=O)c1ccc(-c2ccccc2)cc1 (stereo partly specified) | 0.0166

Target: Fibroblast growth factor 2 (Homo sapiens) (UniProt P09038)
Assay: basic fibroblast growth factor binding to printed compounds – biochemical, small-molecule microarray, 635/667 nm fluorescence, primary screen (AID 1133)
Details: FGF2, fluorescence 635/667, higher = more signal

Chain of Fibroblast growth factor 2 (Homo sapiens) (P09038 whole entry, looked up): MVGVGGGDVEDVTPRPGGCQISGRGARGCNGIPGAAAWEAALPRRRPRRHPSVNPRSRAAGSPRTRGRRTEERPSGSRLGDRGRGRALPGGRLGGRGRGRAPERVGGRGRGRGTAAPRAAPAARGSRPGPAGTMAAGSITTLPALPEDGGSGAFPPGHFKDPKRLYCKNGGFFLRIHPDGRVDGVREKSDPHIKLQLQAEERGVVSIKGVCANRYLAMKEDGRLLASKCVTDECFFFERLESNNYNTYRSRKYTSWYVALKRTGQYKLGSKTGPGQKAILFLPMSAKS

Row | SMILES | composite z-score
26 | C=CCc1cccc([C@@H]2[C@@H](C)CC[C@H]3C(=O)N4[C@H](c5cccc(CC=C)c5)[C@@H](C)CC[C@H]4C(=O)N23)c1 | 0.704
27 | CCCCCCc1nc(C2CC2)c(C)c2c1[Si](C(C)C)(C(C)C)OC2 | -0.0723
28 | CC(C)(C)OC(=O)CC[C@]1(C(=O)NCCN2CCOCC2)N=C(c2ccc(OCCCO)cc2)O[C@H]1c1ccccc1CN=[N+]=[N-] | -0.962
29 | CCOC(=O)C[C@H]1[C@H](OC(=O)c2ccccc2-c2ccccc2)[C@@H](NC(=O)c2ccc(-c3ccccc3)cc2)c2cc(OCCCO)ccc2N1C(=O)Cc1ccc(OC)cc1 | 0.487
30 | C=CCN1C(=O)[C@@]2(Cc3ccccc3)N=C(c3ccc(OCCCO)cc3)O[C@H]2c2ccccc21 | 1.08
31 | C=CCC(OC(C)=O)[C@@H]1[C@@H](N(Cc2cc3ccccc3o2)C(=O)c2ccc(C)cc2)c2cc(OCCCO)ccc2N1C(=O)c1ccc2ccccc2n1 (stereo partly specified) | -0.0362
32 | C=C(C(=O)CC[C@H](OC(=O)c1ccccc1-c1ccccc1C(=O)O)c1ccc(CO)o1)C(C)C | 1.46
33 | O=C(CS)NCCCCCNC(=O)[C@H]1C[C@H]2C(=O)N3CCC[C@H]3C(=O)N2[C@H]1c1ccc(O)cc1 | 0.917
34 | N#Cc1ccc(NN2C(C(O)CCc3ccccc3)C=CC3C(=O)N(c4ccccc4)C(=O)C32)cc1 (stereo unspecified) | -0.431
35 | O=[N+]([O-])c1ccc(C[n+]2ccc3ccc(O)cc3c2)o1 | 0.227
36 | Cc1ccc(S[C@]2(C(=O)NC(C)C)CC(=O)N(Cc3cc(C(F)(F)F)cc(C(F)(F)F)c3)[C@@H]2c2ccc(CO)cc2I)cc1 | 0.384
37 | COC(=O)[C@@]1(Cc2ccccc2N=[N+]=[N-])N=C(c2ccc(OCCCO)cc2)O[C@H]1c1ccccc1CN=[N+]=[N-] | 0.609
38 | O=C(NCc1ccccc1)c1ccc(Br)cc1[N+](=O)[O-] | 0.465
39 | C=C(COC)/C(=C/C[C@H](OC(C)=O)c1ccc(OCCO)cc1)c1cnc2ccccc2c1 | 0.813
40 | COc1cc2c(cc1OC)CN(C(=O)[C@H]1[C@@H]3C(=O)O[C@@H](c4ccccc4)[C@@H](c4ccccc4)N3[C@@H](c3ccccc3OCCO)[C@]13C(=O)Nc1ccc(C#CC4(O)CCCCCC4)cc13)CC2 | 1.27
41 | COCCOC(=O)N1C(=O)[C@@]2(c3cc(C#CCCO)ccc31)[C@H](c1ccc(O)cc1)N1[C@H](c3ccccc3)[C@H](c3ccccc3)OC(=O)[C@H]1[C@@H]2C(=O)Nc1nc2ccccc2s1 | 0.955
42 | CC[C@H]1C2=C3C(CC[C@H]4C(OC)OC[C@](C)([C@@H]34)N(C(=O)OC(C)(C)C)C2)C(CO)C1CO (stereo partly specified) | -0.468
43 | CN(C)C(=O)[C@@]1(Cc2ccccc2N=[N+]=[N-])N=C(c2ccc(OCCCO)cc2)O[C@H]1c1ccccc1CN=[N+]=[N-] | 0.512

Row | SMILES | composite z-score
44 | CC(C)[C@H]1NC(=O)[C@@]23C(=O)N[C@@H](Cc4ccccc4)C2[C@H](C)[C@@]2(C)O[C@H]2C3/C=C/C/C=C\CNC(=O)[C@H](C)NC1=O (stereo partly specified) | 0.862
45 | O=C1c2ccccc2[C@](Cc2ccccc2I)(C(=O)NCc2ccccc2)[C@H](c2ccc(CO)cc2)N1Cc1ccccc1C(F)(F)F | -1.36
46 | O=C1c2ccccc2[C@](Cc2ccccc2I)(C(=O)NCC(F)(F)F)[C@H](c2ccc(CO)cc2)N1Cc1ccccc1C(F)(F)F | 0.381
47 | CCC1=C2CN(Cc3ccccc3Br)[C@@H]([C@@H](O)Cc3ccccc3)C2C=CCC1 (stereo partly specified) | 0.209
48 | C=CCc1cccc([C@H]2N[C@H](C(=O)O)CC[C@@H]2C)c1 | 0.972
49 | COC(=O)C1=CC(c2ccc(CO)cc2)=CC(c2cccs2)N(Cc2cccc(OC(F)(F)F)c2)C=C1C(=O)OC (stereo unspecified) | -0.316
50 | C=C(CCCC)C(=O)CC[C@@H](OC(=O)c1cccnc1)c1cccc(OCCO)c1 | 1.14
51 | CO[C@H]1COC(=O)[C@H](Cc2ccccc2)NC(=O)CC=C[C@@H](C)[C@H](OC)COC(=O)CC=C[C@@H]1C | 0.144
52 | COCCOC(=O)N1C(=O)[C@@]2(c3cc(C#CCC(C(=O)OC)C(=O)OC)ccc31)[C@H](C(=O)N1CCN(c3ncccn3)CC1)[C@H]1C(=O)O[C@H](c3ccccc3)[C@H](c3ccccc3)N1[C@@H]2c1ccc(O)cc1 | 0.393
53 | CCCC=C(CCC)[C@@H](NS(=O)(=O)c1cccc(C(F)(F)F)c1)c1ccc(C(=O)OC)cc1 | 0.319
54 | NC(=O)[C@H]1[C@@H]2C(=O)O[C@@H](c3ccccc3)[C@@H](c3ccccc3)N2[C@@H](c2ccc(O)cc2)[C@]12C(=O)Nc1ccc(C#CCCO)cc12 | -0.581
55 | O=C(O)[C@@H]1Cc2c([nH]c3ccccc23)[C@@H](c2ccccc2)N1 | 0.197
56 | COc1cc2c(cc1OC)CN(C(=O)[C@@H]1[C@H]3C(=O)O[C@H](c4ccccc4)[C@H](c4ccccc4)N3[C@H](c3ccccc3OCCO)[C@@]13C(=O)Nc1ccccc13)CC2 | 0.465
57 | CCCC=C(CCC)[C@@H](NS(=O)(=O)c1ccc(-c2ccccc2)cc1)c1ccc(C(=O)OC)cc1 | -0.624
58 | O=C/C=C/c1ccccc1Cl | -0.517
59 | [N-]=[N+]=NCc1ccccc1[C@H]1OC(c2ccc(OCCCO)cc2)=N[C@@]1(Cc1ccccc1N=[N+]=[N-])C(=O)NCc1ccccc1 | 0.299
60 | O=C1c2ccccc2[C@](Cc2ccccc2I)(C(=O)O)[C@H](c2ccc(CO)cc2)N1C1CCCCC1 | 1.06
61 | C=CCC(OC(C)=O)[C@@H]1[C@@H](N(Cc2cc3ccccc3o2)C(=O)Cc2ccc(F)cc2)c2cc(OCCCO)ccc2N1C(=O)c1ccc(-c2ccccc2)cc1 (stereo partly specified) | -0.287
